For some assays here: Potency and affinity values are given separately.

Common to all, as to parameters: scale not given: direction of the effect not stated beside the values
In assay [1] the target is Protein translocase subunit SecA (Escherichia coli (strain K12)) (UniProt P10408). The assay can be described thus: Assay to Identify E. coli SecA ATPase Inhibitors. The format is functional. The conditions noted are these: 30 µM.
Assay [2] addresses T1, Ubiquitin-activating enzyme e1, putative (Leishmania donovani (strain BPK282A1)) (UniProt E9BSI1).
T1 sequence (whole entry): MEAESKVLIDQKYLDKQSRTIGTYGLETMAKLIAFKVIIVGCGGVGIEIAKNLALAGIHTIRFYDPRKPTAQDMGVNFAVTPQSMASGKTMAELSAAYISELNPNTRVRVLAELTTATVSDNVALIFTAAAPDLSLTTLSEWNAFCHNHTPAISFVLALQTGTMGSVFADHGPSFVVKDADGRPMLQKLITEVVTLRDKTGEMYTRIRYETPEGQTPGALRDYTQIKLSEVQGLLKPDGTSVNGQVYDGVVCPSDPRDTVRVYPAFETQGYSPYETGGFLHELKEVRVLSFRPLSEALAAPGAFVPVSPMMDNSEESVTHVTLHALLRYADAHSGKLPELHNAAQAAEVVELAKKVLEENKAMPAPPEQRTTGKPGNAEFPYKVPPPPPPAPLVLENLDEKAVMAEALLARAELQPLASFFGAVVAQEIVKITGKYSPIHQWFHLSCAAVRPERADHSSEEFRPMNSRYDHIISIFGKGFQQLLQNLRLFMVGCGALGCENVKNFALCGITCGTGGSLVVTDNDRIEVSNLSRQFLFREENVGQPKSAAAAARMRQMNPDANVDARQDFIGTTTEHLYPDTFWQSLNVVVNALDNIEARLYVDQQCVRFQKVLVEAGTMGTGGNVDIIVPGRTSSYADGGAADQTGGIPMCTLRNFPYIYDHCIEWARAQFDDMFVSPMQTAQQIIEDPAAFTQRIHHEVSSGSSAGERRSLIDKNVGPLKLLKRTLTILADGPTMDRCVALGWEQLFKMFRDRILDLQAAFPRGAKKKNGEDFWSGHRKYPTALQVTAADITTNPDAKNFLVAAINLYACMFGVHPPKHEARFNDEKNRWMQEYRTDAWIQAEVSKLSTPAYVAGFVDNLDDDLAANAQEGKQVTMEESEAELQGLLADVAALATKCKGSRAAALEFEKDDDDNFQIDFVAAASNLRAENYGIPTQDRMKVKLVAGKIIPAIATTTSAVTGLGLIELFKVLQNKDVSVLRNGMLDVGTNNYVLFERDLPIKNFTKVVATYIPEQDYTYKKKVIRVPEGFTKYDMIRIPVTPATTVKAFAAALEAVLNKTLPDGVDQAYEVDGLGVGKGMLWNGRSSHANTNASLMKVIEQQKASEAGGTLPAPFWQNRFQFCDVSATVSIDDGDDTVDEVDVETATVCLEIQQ
Kind of assay: Leishmania donovani Ubiquitin Activating Enzyme (LdE1). Format: functional. The conditions noted are these: 30 µM.

Assay [3] deals with AMP-activated protein kinase, AMPK (Homo sapiens) (UniProt P54646+O43741+P54619+Q9UGJ0+Q9Y478+Q13131+Q9UGI9). Kind of assay: AMP-dependent Kinase enzyme assay. An in vitro enzyme assay that detects ADP turnover that is directly proportional to AMPK activity. This uses naive AMPK that is activated during the assay with MK-8722. The format is functional. The conditions noted are these: 30 µM.

Assay [4] has as its target Sialic acid-binding Ig-like lectin 9 (Homo sapiens) (UniProt Q9Y336). The assay can be described thus: Hs-Siglec9 ALPHAscreen SOP 20170721. The conditions noted are these: 10 µM. Background: Alpha assays give light when donor and acceptor beads are brought close together.
In the next assay the test system is Trypanosoma cruzi. The assay can be described thus: Trypanosoma cruzi phosphomannomutase and mannose-1-phosphate guanylyltransferase assay. Format: functional. The conditions noted are these: 10 µM.
In assay [5] the target is T2, Arginase-2, mitochondrial (Homo sapiens) (UniProt P78540).
T2 sequence (whole entry): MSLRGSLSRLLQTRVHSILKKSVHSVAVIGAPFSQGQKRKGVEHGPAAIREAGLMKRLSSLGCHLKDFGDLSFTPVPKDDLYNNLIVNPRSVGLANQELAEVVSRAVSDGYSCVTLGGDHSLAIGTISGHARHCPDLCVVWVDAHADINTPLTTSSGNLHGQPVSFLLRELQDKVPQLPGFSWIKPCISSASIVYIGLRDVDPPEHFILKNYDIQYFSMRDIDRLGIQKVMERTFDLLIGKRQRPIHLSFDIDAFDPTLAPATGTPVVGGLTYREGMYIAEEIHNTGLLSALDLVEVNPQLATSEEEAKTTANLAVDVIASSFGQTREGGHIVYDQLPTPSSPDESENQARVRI
Kind of assay: in vitro enzyme assay to detect the production of urea directly proportional to the activity of Arginase II. Further: in the data most compounds retested in dose-response had high values. The conditions noted are these: 33.3 µM. The format is functional.

Assay [6] deals with T3, Proteasome subunit beta (Trypanosoma cruzi) (UniProt O96673).
T3 sequence (whole entry): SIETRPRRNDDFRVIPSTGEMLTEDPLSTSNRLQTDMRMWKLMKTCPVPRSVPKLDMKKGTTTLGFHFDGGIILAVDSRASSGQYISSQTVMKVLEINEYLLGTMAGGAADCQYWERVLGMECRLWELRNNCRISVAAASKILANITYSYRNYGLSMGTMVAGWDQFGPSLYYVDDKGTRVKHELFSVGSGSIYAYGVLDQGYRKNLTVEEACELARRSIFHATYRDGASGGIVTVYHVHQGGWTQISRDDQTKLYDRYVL
The assay can be described thus: Trypanosoma cruzi proteasome chymotrypsin-like activity (TcProtChymo) assay. Further: in the data most compounds retested in dose-response had high values. The settings on record: 9.37 µM. The format is functional.

The species entered for the next assay is Homo sapiens. The assay can be described thus: To identify inhibition of the IFN signalling (Jak-Stat) pathway via expression of an eGFP reporter gene under the control of an IFN-stimulated response element (ISRE) containing MxA promoter. The conditions noted are these: 30 µM. The format is functional. For orientation: In a reporter assay the amount or activity of a reporter protein is the signal.

Assay [7] concerns the target T4, Tyrosyl-tRNA synthetase, putative (Trypanosoma cruzi (strain CL Brener)) (UniProt Q4DSP6).
T4 sequence (whole entry): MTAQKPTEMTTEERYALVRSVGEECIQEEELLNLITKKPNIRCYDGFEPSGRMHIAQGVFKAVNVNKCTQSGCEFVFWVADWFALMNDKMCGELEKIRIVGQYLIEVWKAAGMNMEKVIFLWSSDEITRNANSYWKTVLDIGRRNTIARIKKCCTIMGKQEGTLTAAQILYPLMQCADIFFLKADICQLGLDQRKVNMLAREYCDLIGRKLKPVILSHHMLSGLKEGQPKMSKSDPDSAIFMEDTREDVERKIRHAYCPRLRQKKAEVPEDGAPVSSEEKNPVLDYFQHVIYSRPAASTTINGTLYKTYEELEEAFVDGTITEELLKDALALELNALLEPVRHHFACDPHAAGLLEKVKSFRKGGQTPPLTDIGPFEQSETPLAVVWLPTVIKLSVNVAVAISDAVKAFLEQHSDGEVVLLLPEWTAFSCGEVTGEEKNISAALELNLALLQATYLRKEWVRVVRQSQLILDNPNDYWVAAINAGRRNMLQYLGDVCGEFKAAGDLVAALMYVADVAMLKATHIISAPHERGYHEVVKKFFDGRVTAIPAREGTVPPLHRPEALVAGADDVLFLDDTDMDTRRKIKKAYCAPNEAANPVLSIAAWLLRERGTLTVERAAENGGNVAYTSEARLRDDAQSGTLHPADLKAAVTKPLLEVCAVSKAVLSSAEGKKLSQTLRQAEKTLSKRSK
The assay can be described thus: Trypanosoma cruzi tyrosyl tRNA synthetase (TcYRS) _High Tyrosine SOP. Further: in the data most compounds retested in dose-response had high values. Format: functional. The settings on record: 30 µM.

For assay [8], the target named is T4, Tyrosyl-tRNA synthetase, putative (Trypanosoma cruzi (strain CL Brener)). Kind of assay: Trypanosoma cruzi tyrosyl tRNA synthetase (TcYRS) SOP. The settings on record: 30 µM. The format is functional.
Assay [9] deals with Chromo domain-containing protein 1 (Saccharomyces cerevisiae (strain ATCC 204508 / S288c) (Baker's yeast)) (UniProt P32657). Kind of assay: ScCHD-1 Enzyme Inhibition Assay. Further: in the data most compounds retested in dose-response had high values. The format is functional. The settings on record: 30 µM.
Sequence of Chromo domain-containing protein 1 (Saccharomyces cerevisiae (strain ATCC 204508 / S288c) (Baker's yeast)) (P32657 whole entry, the tested form may be a part): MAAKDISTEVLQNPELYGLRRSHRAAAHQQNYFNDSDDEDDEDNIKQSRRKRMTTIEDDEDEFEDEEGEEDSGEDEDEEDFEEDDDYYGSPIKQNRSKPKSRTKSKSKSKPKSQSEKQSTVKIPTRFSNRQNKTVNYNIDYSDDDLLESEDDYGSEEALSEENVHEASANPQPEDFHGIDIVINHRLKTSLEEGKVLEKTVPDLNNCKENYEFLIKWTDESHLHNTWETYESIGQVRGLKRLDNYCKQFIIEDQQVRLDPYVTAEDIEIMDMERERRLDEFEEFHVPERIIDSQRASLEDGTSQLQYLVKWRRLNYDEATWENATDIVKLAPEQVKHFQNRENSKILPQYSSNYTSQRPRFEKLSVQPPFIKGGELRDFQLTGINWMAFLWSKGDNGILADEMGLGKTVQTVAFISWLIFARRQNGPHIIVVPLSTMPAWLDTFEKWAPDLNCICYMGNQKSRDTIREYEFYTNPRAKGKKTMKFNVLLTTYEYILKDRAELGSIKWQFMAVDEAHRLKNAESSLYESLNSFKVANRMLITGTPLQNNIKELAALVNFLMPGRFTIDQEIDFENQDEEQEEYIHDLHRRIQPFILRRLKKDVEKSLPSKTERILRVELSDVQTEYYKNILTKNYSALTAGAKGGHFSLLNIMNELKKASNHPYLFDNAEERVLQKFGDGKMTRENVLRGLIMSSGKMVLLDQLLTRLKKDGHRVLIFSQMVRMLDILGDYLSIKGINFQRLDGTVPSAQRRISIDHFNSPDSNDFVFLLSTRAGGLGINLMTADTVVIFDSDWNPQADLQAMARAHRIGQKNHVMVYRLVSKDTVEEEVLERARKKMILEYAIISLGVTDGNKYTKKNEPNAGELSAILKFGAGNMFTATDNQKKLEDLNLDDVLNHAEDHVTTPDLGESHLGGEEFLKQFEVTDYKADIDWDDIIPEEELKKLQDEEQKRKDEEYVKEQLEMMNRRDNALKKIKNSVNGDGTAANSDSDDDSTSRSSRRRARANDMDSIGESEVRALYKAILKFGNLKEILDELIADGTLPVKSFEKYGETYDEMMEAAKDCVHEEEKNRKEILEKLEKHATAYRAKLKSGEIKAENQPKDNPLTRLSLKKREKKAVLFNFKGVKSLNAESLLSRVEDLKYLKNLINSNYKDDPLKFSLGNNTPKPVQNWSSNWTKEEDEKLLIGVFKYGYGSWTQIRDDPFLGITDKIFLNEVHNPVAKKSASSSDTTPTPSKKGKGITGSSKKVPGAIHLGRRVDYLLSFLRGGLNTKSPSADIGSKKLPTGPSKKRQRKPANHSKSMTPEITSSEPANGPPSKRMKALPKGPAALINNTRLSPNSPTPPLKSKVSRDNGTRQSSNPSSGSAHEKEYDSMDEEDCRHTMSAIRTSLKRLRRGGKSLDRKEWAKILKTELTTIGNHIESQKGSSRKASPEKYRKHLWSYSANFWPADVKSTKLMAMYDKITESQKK

Sequence of Sialic acid-binding Ig-like lectin 9 (Homo sapiens) (Q9Y336 whole entry): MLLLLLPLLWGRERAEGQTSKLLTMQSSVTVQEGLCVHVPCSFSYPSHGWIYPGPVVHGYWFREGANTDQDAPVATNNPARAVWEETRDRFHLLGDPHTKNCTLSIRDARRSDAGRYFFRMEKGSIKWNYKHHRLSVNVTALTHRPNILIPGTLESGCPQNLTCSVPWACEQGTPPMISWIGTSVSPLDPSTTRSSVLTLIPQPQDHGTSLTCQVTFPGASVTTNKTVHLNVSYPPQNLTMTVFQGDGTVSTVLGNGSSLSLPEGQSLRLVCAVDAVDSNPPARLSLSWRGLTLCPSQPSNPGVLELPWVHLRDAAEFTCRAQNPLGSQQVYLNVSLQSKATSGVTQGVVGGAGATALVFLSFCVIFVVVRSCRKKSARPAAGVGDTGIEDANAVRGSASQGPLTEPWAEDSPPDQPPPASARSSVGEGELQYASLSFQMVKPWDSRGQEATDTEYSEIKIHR
Sequence of Protein translocase subunit SecA (Escherichia coli (strain K12)) (P10408 whole entry): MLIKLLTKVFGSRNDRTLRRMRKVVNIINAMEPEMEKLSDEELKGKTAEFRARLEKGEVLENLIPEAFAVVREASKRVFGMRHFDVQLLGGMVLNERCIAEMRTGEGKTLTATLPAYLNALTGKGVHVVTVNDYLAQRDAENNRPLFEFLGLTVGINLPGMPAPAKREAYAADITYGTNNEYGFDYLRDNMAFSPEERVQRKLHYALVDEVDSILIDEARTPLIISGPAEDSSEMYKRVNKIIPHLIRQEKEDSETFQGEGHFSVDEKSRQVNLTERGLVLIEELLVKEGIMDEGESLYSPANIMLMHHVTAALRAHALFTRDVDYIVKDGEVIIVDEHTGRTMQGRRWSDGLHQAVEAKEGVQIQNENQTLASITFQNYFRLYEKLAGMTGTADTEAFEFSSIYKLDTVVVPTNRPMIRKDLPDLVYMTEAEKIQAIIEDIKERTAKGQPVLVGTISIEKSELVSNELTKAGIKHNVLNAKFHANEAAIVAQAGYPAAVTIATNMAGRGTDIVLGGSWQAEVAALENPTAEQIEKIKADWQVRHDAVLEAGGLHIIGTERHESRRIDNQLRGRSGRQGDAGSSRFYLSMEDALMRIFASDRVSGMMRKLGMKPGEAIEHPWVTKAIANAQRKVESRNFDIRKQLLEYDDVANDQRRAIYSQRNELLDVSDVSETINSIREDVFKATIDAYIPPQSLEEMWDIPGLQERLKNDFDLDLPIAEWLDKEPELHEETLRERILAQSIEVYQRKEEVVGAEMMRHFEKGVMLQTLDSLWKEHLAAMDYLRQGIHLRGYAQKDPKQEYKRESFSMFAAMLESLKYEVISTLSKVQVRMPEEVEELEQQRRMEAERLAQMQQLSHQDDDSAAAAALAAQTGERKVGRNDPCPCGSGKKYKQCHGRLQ

Take `COc1cccc(CNC(CN2CCN(C)CC2)c2ccccc2)c1` (stereo not given): the Percent Effect is -5.66% in [1]; 5.41% in [2]; -4.3% in [3]; -1.53% in assay [4]; -6.75% with Trypanosoma cruzi; 1.74% in assay [5]. Further, the Percent Effect is 9.19% in assay [6]; 11.2% in the assay listed under Homo sapiens; 1.07% in assay [7]; 3.7% in assay [8]; -3.35% in assay [9].

Take `Cc1nn(C)c(Cl)c1C(=O)NCC(c1ccsc1)N(C)C` (stereo not given): the Percent Effect is -3.36% in assay [1]; 17.7% in [2]; -4.46% in [3]; -7.25% in [4]; 7.65% in the assay with Trypanosoma cruzi; 1.14% in [5]. The Percent Effect is 4.18% in assay [6]; -12.9% in the assay listed under Homo sapiens; 5.42% in assay [7]; 16.5% in [8]; -6.9% in assay [9].

Regarding `CS(=O)(=O)NC1CCCN(C(=O)NCc2cc[nH]n2)C1` (stereo not given), the Percent Effect in assay [1] is -5.06%; in assay [2], -31.2%; in assay [3] it was -5.48%; in [4] it was -13.5%; with Trypanosoma cruzi, 5%; in [5] it was -6.11%. Also, the Percent Effect in assay [6] is 17.1%; in the assay filed under Homo sapiens, -0.514%; in [7] it was 8.57%; in assay [8], 21.2%; in assay [9] it was -16.2%.

`CN(CCNC(=O)N1CCN(Cc2ccon2)CC1)C1CCCC1`: the Percent Effect was -7% in assay [1]; 2.67% in assay [2]; 3.19% in assay [3]; -0.946% in assay [4]; 1.85% with Trypanosoma cruzi; 4.69% in assay [5]. Besides, the Percent Effect was -2.27% in assay [6]; 4.26% in the assay filed under Homo sapiens; 4.92% in [7]; 8.64% in assay [8]; -1.28% in assay [9].

In the case of `CC(NC(=O)NCc1ccc(Cl)s1)c1ccccn1` (stereo not given), the Percent Effect is -1.22% in [1]; 11.4% in assay [2]; 6.06% in [3]; 1.35% in assay [4]; -3.38% in the assay on Trypanosoma cruzi; 2.37% in assay [5]. In addition, the Percent Effect in assay [6] is 5.49%; in the assay filed under Homo sapiens, 12.4%; in assay [7] it was 3.12%; in assay [8], 15.2%; in assay [9] it was -12.8%.

As to `CC(C)Cc1noc(CN(C)C(=O)C2COc3ccccc3C2)n1` (stereo not given), the Percent Effect in [1] was -3.93%; in assay [2], 5.2%; in assay [3], -1.17%; in [4], 6.48%; with Trypanosoma cruzi, -0.0983%; in [5] it was -27.6%. Further, the Percent Effect in assay [6] was 14.3%; in the assay filed under Homo sapiens, -9.36%; in assay [7], -1.07%; in [8], 13.6%; in [9], 0.431%.

For `COc1ccc(CNC(=O)NCC2CCOC2)c(C(F)(F)F)c1` (stereo not given), the Percent Effect in [1] is -7.19%; in [2], 1.39%; in [3] it was -0.168%; in [4] it was 4.9%; in the assay with Trypanosoma cruzi it was -4.37%; in assay [5], -0.442%. Further, the Percent Effect is 9.3% in [6]; 16.2% in the assay listed under Homo sapiens; 5.26% in assay [7]; 2.56% in assay [8]; -0.725% in [9].

In the case of `COCc1cncc2c1CCN(C(=O)c1ccc(C)o1)C2`, the Percent Effect is -3.33% in [1]; 10.7% in assay [2]; 1.34% in [3]; -0.678% in [4]; -4.63% with Trypanosoma cruzi; -60% in [5]. For the same compound, the Percent Effect was 6.33% in assay [6]; -0.987% in the assay filed under Homo sapiens; 4.17% in [7]; 5% in [8]; -6.41% in [9].

On to `Cn1nc(C2CCCN(Cc3cccc(F)c3)C2)c2nccnc21` (stereo not given), for which the Percent Effect was -3.38% in [1]; 9.46% in assay [2]; 9.97% in assay [3]; 14.6% in assay [4]; 6.13% in the assay on Trypanosoma cruzi; -1.62% in [5]. The Percent Effect in assay [6] was 9.05%; in the assay listed under Homo sapiens, 13.8%; in assay [7], 2.15%; in assay [8], 16.9%; in [9] it was -15.8%.

With `Cn1nnc2cc(C(=O)N3CCCC3Cc3ccccc3)ccc21` (stereo not given), the Percent Effect is -4.28% in [1]; 2.74% in [2]; 2.56% in assay [3]; 2.89% in [4]; 4.11% in the assay on Trypanosoma cruzi; -3.18% in assay [5]. Besides, the Percent Effect in assay [6] is 5.68%; in the assay filed under Homo sapiens, 7.53%; in [7], 0%; in assay [8] it was 5%; in [9] it was -4.61%.

These data come from ChEMBL document CHEMBL3988442, “University of Dundee, Small-Polar-MMV Screening Library” (2021).
